Test results reported in the antibiotic and cytotoxicity screens of Wong et al. (2023).
About 1,500 (3.8%) of roughly 39,000 compounds were called active. What follows is part of a selection rich in actives, with near analogues and random picks from the rest.

These molecules were tested on HSkMC (human skeletal muscle cells) (assay: cytotoxicity call (relative viability < 0.9)). Conditions: 10 µM.

Compound	cytotoxicity call
C[C@@H]1CN([C@@H](C)CO)C(=O)c2cccc(NC(=O)c3ccc(-c4nccs4)cc3)c2O[C@@H]1CN(C)C(=O)Nc1ccc(C(F)(F)F)cc1	inactive
O=C(CCCCn1c(=O)[nH]c2ccccc2c1=O)N1CCN(c2ncccn2)CC1	inactive
C[C@@H]1CN([C@@H](C)CO)C(=O)Cc2cc(NC(=O)Nc3ccc(F)cc3)ccc2O[C@@H]1CN(C)C(=O)Nc1ccc(C(F)(F)F)cc1	inactive
C[C@H](CO)N1C[C@H](C)[C@@H](CN(C)Cc2ccc(-c3ccccc3)cc2)Oc2ccc(NC(=O)Nc3cccc4ccccc34)cc2C1=O	inactive
C[C@H](CO)N1C[C@H](C)[C@H](CN(C)C(=O)Nc2ccc(C(F)(F)F)cc2)OCCCC[C@H](C)Oc2ccc(NS(=O)(=O)c3ccc(Cl)cc3)cc2C1=O	inactive
Nc1ccc(S(N)(=O)=O)cc1	inactive
Cc1ccc(S(=O)(=O)Nc2ccc3c(c2)C(=O)N([C@H](C)CO)C[C@@H](C)[C@H](CN(C)Cc2ccc(Cl)c(Cl)c2)OCCCC[C@H](C)O3)cc1	inactive
C[C@@H]1CN([C@H](C)CO)C(=O)Cc2cc(NS(=O)(=O)c3ccc(Cl)cc3)ccc2O[C@H]1CN(C)Cc1ccc(Oc2ccccc2)cc1	active
Cc1cc(C(C)(C)CC(C)(C)C)ccc1OCCOCC[N+](C)(C)Cc1ccccc1.[Cl-]	active
Cc1noc(C)c1NC(=O)Nc1ccc2c(c1)C(=O)N(C)[C@H]1CC[C@H](CC(=O)Nc3ccc4c(c3)CCCC4)O[C@@H]1CO2	active
C[C@H](CO)N1C[C@H](C)[C@H](CN(C)S(=O)(=O)c2cn(C)cn2)Oc2cc(C#Cc3cccc(F)c3)ccc2S1(=O)=O	inactive
C[C@@H]1CN([C@H](C)CO)C(=O)Cc2cc(NC(=O)CCCN(C)C)ccc2O[C@H]1CN(C)Cc1ccc(Oc2ccccc2)cc1	inactive
COc1cccc(S(=O)(=O)N(C)C[C@@H]2OCc3cnnn3CCCC(=O)N([C@H](C)CO)C[C@@H]2C)c1	inactive
C[C@@H]1CN([C@@H](C)CO)C(=O)c2cccc(NC(=O)Nc3ccccc3)c2O[C@@H]1CN(C)Cc1ccc(Cl)c(Cl)c1	inactive
COc1ccc(CN(C)C[C@@H]2Oc3ccc(NC(=O)Nc4ccc(C(F)(F)F)cc4)cc3C(=O)N([C@H](C)CO)C[C@@H]2C)cc1	active
COCC(=O)Nc1ccc2c(c1)OC[C@@H](C)N(C(=O)Cc1cccnc1)C[C@@H](C)[C@@H](OC)CN(C)C2=O	inactive
C[C@@H]1CN([C@@H](C)CO)C(=O)c2cc(NC(=O)c3ccncc3)ccc2O[C@H]1CN(C)Cc1ccc(-c2ccccc2)cc1	inactive
C[C@H]1CN([C@@H](C)CO)C(=O)c2cc(C#Cc3ccccc3F)cnc2O[C@@H]1CN(C)S(=O)(=O)c1ccccc1F	inactive
C[C@@H]1CN([C@@H](C)CO)C(=O)c2cccc(NC(=O)c3nc4ccccc4s3)c2O[C@H]1CN(C)C(=O)Nc1ccc(C(F)(F)F)cc1	inactive
COc1ccc(NC(=O)Nc2ccc3c(c2)[C@@H]2C[C@@H](CC(=O)NCc4ccncc4)O[C@H](CO)[C@@H]2O3)cc1	inactive
C[C@@H]1CN([C@H](C)CO)C(=O)Cc2cc(NC(=O)Nc3cccc4ccccc34)ccc2O[C@H]1CN(C)Cc1ccncc1	inactive

Compound	cytotoxicity call
C[C@H](CO)N1C[C@H](C)[C@@H](CN(C)S(=O)(=O)c2cccs2)Oc2c(NS(=O)(=O)c3cn(C)cn3)cccc2C1=O	inactive
C[C@H]1CCCCO[C@H](CN(C)Cc2ccccc2)[C@@H](C)CN([C@@H](C)CO)C(=O)c2cc(NC(=O)Nc3ccc(F)cc3)ccc2O1	inactive
CCOCCCNc1nc2c([nH]1)c(=O)n(C)c(=O)n2C	inactive
C[C@H](CO)N1C[C@H](C)[C@H](CN(C)Cc2ccc(Cl)c(Cl)c2)Oc2ccc(NS(=O)(=O)c3ccc(Cl)cc3)cc2CC1=O	active
COc1ccc(CN(C)C[C@@H]2OCCCC[C@@H](C)Oc3ccc(NC(=O)Nc4ccc(C(F)(F)F)cc4)cc3C(=O)N([C@@H](C)CO)C[C@@H]2C)cc1	active
C[C@H]1CN([C@@H](C)CO)C(=O)c2cccc(NC(=O)CCCCCC(=O)Nc3ccccc3N)c2O[C@@H]1CN(C)Cc1ccccc1	active
C[C@@H]1CN([C@@H](C)CO)C(=O)c2cccc(NC(=O)Nc3ccc(C(F)(F)F)cc3)c2O[C@@H]1CN(C)Cc1ccc(C(F)(F)F)cc1	active
CC(=O)N(C)C1(c2ccccc2)CCN(CCC[C@]2(c3ccc(Cl)c(Cl)c3)CCCN(C(=O)c3ccccc3)C2)CC1	active
CC(C)NC(=O)N(C)C[C@@H]1Oc2ccc(NS(=O)(=O)c3cccs3)cc2C(=O)N([C@@H](C)CO)C[C@H]1C	inactive
C[C@@H]1CCCCO[C@@H](CN(C)Cc2ccccc2)[C@H](C)CN([C@H](C)CO)C(=O)c2cc(NC(=O)Nc3cccc4ccccc34)ccc2O1	inactive
C[C@@H]1CCCCO[C@@H](CN(C)C(=O)Nc2cccc3ccccc23)[C@H](C)CN([C@H](C)CO)C(=O)c2cc(NC(=O)Nc3ccc(C(F)(F)F)cc3)ccc2O1	inactive
C[C@@H]1CN([C@@H](C)CO)C(=O)c2cccc(NS(C)(=O)=O)c2O[C@@H]1CN(C)S(=O)(=O)c1cccs1	inactive
Cc1cc(CO)c(O)c(CO)c1	inactive
O=C(N[C@H]1CC[C@@H](CC(=O)N2CCOCC2)O[C@@H]1CO)c1ccc2c(c1)OCO2	inactive
C[C@H]1CN([C@@H](C)CO)C(=O)c2cc(NC(=O)Nc3cccc4ccccc34)ccc2O[C@H]1CN(C)Cc1ccc(C(F)(F)F)cc1	active
C[C@H](CO)N1C[C@H](C)[C@@H](CN(C)Cc2ccc(Oc3ccccc3)cc2)Oc2c(NC(=O)c3ccc(-c4nccs4)cc3)cccc2C1=O	inactive
COC(=O)C1(C)CCCC2(C)c3ccc(C(C)C)cc3C(=O)CC12 (centres undefined)	inactive
C[C@H]1CN([C@@H](C)CO)C(=O)c2cc(NS(=O)(=O)c3cn(C)cn3)ccc2O[C@H]1CN(C)S(C)(=O)=O	inactive
CO[C@@H]1CN(C)C(=O)c2cc(NC(=O)C3CC3)ccc2OC[C@H](C)N(C(=O)Cc2ccccn2)C[C@@H]1C	inactive
COc1ccc2c3c([nH]c2c1)[C@@H](CO)N(CC1CCCCC1)C[C@]13CCN(CC1)C(=O)Nc1cccc(c1)F	active
Cc1noc(C)c1S(=O)(=O)Nc1ccc2c(c1)C(=O)N([C@@H](C)CO)C[C@@H](C)[C@@H](CN(C)S(=O)(=O)c1cn(C)cn1)OCCCC[C@@H](C)O2	inactive

Compound	cytotoxicity call
CCNC(=O)c1cc2c(c(-c3cccc(-c4cccc(F)c4)c3)n1)[C@H](CCO)N([S@@](=O)C(C)(C)C)C2	inactive
C[C@@H]1CN([C@H](C)CO)C(=O)c2c(c3ccccc3n2C)-c2ccccc2CO[C@@H]1CN(C)Cc1ccc(F)cc1	inactive
C#CC1(O)CCC2C3CCC4=CC(=O)CCC4C3CCC21C (centres undefined)	inactive
COC(=O)[C@H](Cc1ccccc1)N1CC2=C[C@@H](C3CC3)n3c(=O)n(C)c(=O)n3[C@H]2[C@@H]1[C@@H](O)CCn1cc(-c2cccc(/C=C/C(=O)NO)c2)nn1	inactive
C[C@@H]1CN([C@H](C)CO)C(=O)c2cc(NC(=O)Nc3ccc(C(F)(F)F)cc3)ccc2O[C@@H]1CN(C)Cc1ccc(C(F)(F)F)cc1	active
CC(=O)NCC(=O)N1CCC2(CC1)CN(c1cnn(C)c1)C(=O)CO2	inactive
C[C@H]1CN([C@@H](C)CO)C(=O)Cc2cc(NS(=O)(=O)c3ccc(Cl)cc3)ccc2O[C@H]1CN(C)Cc1ccc(Cl)c(Cl)c1	active
C[C@@H]1CCCCO[C@H](CN(C)Cc2ccc(C(F)(F)F)cc2)[C@H](C)CN([C@@H](C)CO)C(=O)c2cc(NC(=O)Nc3ccc4c(c3)OCO4)ccc2O1	inactive
O=C(C[C@H]1C=C[C@@H](NC(=O)Cc2ccccn2)[C@@H](CO)O1)NCCCN1CCOCC1	inactive
Cc1ccccc1S(=O)(=O)N1C[C@@H](O)COC[C@H]2O[C@H](CC(=O)N3CCOCC3)CC[C@@H]21	inactive
C[C@H]1CN([C@@H](C)CO)C(=O)c2cc(NS(=O)(=O)c3ccc(F)cc3)ccc2O[C@H]1CN(C)Cc1ccc(Cl)c(Cl)c1	inactive
CCCCCN1CC=C[C@]23O[C@@H]4/C=C/CCC(=O)N(C)[C@H](C)[C@@H](c5ccccc5)OC(=O)[C@@H]4[C@H]2C(=O)N(c2ccccc2Cl)[C@@H]3C1=O	inactive
C[C@H](CO)N1C[C@H](C)[C@@H](CN(C)C(=O)Cc2ccccn2)Oc2cc(-c3cccc(C(=O)N(C)C)c3)ccc2S1(=O)=O	inactive
C[C@H]1CN([C@@H](C)CO)C(=O)c2cc(NS(=O)(=O)c3ccc(Cl)cc3)ccc2O[C@H]1CN(C)C(=O)Nc1cccc2ccccc12	inactive
COc1ccc(S(=O)(=O)Nc2cccc3c2O[C@@H](CN(C)S(=O)(=O)c2ccccc2)[C@H](C)CN([C@@H](C)CO)C3=O)cc1	inactive
CC(C)(C(=O)O)c1ccc([C@@H](O)CCCN2CCC(C(O)(c3ccccc3)c3ccccc3)CC2)cc1	inactive
C[C@H](CO)N1C[C@H](C)[C@H](CN(C)Cc2ccc3c(c2)OCO3)OCCCC[C@H](C)Oc2ccc(NC(=O)Nc3ccc(C(F)(F)F)cc3)cc2C1=O	active
COCCNC(=O)NC(=O)COC(=O)c1cccn1C	inactive
C[C@@H]1CN([C@H](C)CO)C(=O)c2cc(NC(=O)c3ccncc3)ccc2O[C@H]1CN(C)Cc1ccc(Oc2ccccc2)cc1	inactive
C=CC[C@@H](CC(=O)N[C@H](CO)Cc1ccccc1)C(=O)NCCOC(=O)[C@H](CC=C)CC(=O)OC(C)(C)C	inactive
